# Screening results: PubChem BioAssay, National Center for Advancing Translational Sciences (NCATS)
# This excerpt belongs to a sample that is enriched for hits.
# Sfp PPTase inh: blocks B. subtilis Sfp PPTase activity. 310,000 compounds, 3.5% hits. Q9F4F7. Potency, µM, hits mostly inhibitors. Biochemical Sfp PPTase activity, qHTS;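 further: the enzyme is Sfp with the accession as filed and its product quenches rhodamine fluorescence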
#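 Compounds were incubated with enzyme (final 15 nM) for 15 min at room temperature before substrate addition started the reaction. Fluorescence at 525 nm excitation, 598 nm emission was recorded immediately and after 30 minutes.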
# G9a block: blocks human histone lysine methyltransferase G9a | 350,000 compounds, 8.8% hits | G9a H3K9 monomethylation, AlphaScreen, 2 h | Potency, µM (doses to about 102 µM), actives largely listed as inhibitors | Q96KQ7; further: nearly all actives have a fitted effect of over 75% in size
#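 AlphaScreen read-out: biotin-H3K9 peptide (500 nM) methylation by 20 nM enzyme with 20 uM SAM, 2 h at room temperature after 15 min compound preincubation; anti-monomethyl H3K9 antibody plus donor/acceptor beads, 10 min dark.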
# Glioma ERSR ind: induces the endoplasmic reticulum stress response in human glioma cells. U87-MG GRP78 promoter luciferase reporter, 16 h. Potency, µM, usual class: activators. 420,000 compounds, 0.02% hits. AID 602332; further: series mostly up to about 76 µM; nearly all actives have a fitted effect of over 35% in size
#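 Stably transfected U87-MG human glioma cells carrying a GRP78-based luminescent sensor were seeded at 1000 cells/well, pin-dosed with compounds and incubated 16 h. Luciferase reagent was then added, and end-point luminescence was read after 10 min at room temperature.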
# 12-LOX inh: inhibitors of human 12S-lipoxygenase ALOX12; purified 12hLO, xylenol orange hydroperoxide absorbance; Potency, µM (doses to about 108 µM), hits mostly inhibitors; P18054; 580,000 compounds, 1.1% hits
#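 Purified human 12hLO (150 nM final) in 25 mM Hepes, 0.01% Triton X-100, pH 7.0 was preincubated 15 min at room temperature with compound. Then 40 uM arachidonic acid was added, 30 min. Hydroperoxide was read by Fe-XO absorbance ratio 573/405 nm.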
# VDR inhibitor: inhibitors of human vitamin D receptor | AID 504847 | 400,000 compounds, 0.93% hits | Potency, µM, most hits filed as inhibitors | P11473 | VDR-SRC2-3 peptide fluorescence polarization, 2 h
# Target sequence (P11473 whole entry, looked up): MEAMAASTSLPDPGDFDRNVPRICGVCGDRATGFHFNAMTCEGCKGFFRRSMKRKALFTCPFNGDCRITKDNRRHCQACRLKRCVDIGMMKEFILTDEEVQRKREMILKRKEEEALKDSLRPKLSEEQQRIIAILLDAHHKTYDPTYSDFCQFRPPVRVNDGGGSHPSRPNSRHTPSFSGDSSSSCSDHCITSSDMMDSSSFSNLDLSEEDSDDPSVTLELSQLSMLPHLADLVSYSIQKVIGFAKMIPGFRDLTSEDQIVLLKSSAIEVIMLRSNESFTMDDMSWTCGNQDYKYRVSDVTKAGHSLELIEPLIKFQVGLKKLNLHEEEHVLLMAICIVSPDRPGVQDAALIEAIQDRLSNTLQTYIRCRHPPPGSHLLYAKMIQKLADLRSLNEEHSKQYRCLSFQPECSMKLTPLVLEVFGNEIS
#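 Fluorescence polarization assay of small-molecule disruption of VDR binding to coregulator peptide SRC2-3. Compounds and controls pin-transferred, then read after 2 h incubation at ambient room temperature.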
# A number is an active result; – = inactive; ? = inconclusive; · = no result shown; ! = a repeat was not active; [ ] = another dose, or the depositor's remark. The call rests on the fitted dose curve; in most records, active means well fitted curve in the direction sought with a large enough effect; inconclusive means small, poorly fitted or top-dose-only effect, or another doubt; inactive means no such curve, though single readings can be large; an effect the other way counts as inactive or inconclusive.
SMILES,Sfp PPTase inh,G9a block,Glioma ERSR ind,12-LOX inh,VDR inhibitor
CCCCOC(=O)N(C)SN(C)C(=O)Oc1cccc2c1OC(C)(C)C2,–,·,–,·,3.2µM
Cc1sc2c(c1C)C(c1ccc(F)cc1)=NCC(=O)N2CC(=O)Nc1cc(F)ccc1F,·,·,·,–,·
Fc1ccc(CC2CCOC3(CCNCC3)C2)cc1 (stereo not drawn),·,·,·,–,·
C#C[C@H]1CN2CC[C@H]1C[C@@H]2CNCc1ccc(OC)cc1,·,·,·,–,·
COc1ccc(/C=C/C=C2C(=O)NC(=S)NC2=O)cc1,·,·,–,35µM,?
CC[C@H]1CN2CC[C@H]1C[C@@H]2COC(=O)Nc1ccccc1,·,·,·,–,·
CN1CCc2c([nH]c3ccccc23)C12CCNCC2,·,·,·,–,·
COc1ccccc1OC(C)C(=O)N1CCC(Cc2ccccc2)CC1 (stereo not drawn),–,50.1µM,–,?,–
COc1ccccc1C=C1C(=O)NC(=S)NC1=O,·,·,–,?,45µM
Cc1cc(/C=C2\C(=O)NC(=O)N(c3ccc(Br)cc3)C2=O)c(C)n1-c1cc(C(=O)O)cc(C(=O)O)c1,–,20µM,–,?,?
CC(C)c1ccc(N=Nc2c(O)[nH]c(=O)[nH]c2=O)cc1,–,?,–,?,–
CCOC(=O)c1c(-n2c(C)cc(/C=C3/C(=O)NC(=O)N(CC)C3=O)c2C)sc2c1CCCC2,·,·,–,?,–
CN1Cc2ccccc2[C@@H]2c3cccc4[nH]cc(c34)C[C@H]21,79.4µM!,12.6µM,–,–,14.1µM
Cc1nc(-c2ccccc2)cc([C@H]2CN3CC[C@H]2C[C@@H]3CNC(=O)C2CCC2)n1,·,·,·,–,·
O=C(Cc1ccccc1)N1Cc2ccccc2CC2(CCCCN2Cc2ccccn2)C1 (stereo not drawn),·,·,·,–[6.33 µM],·
CCN(CC)c1ccc(N=Cc2c(O)n(Cc3ccccc3)c(=O)[nH]c2=O)cc1,–,–,–,–,–
C(#CCN1CCOCC1)COC/C=C/c1ccccc1,–,44.7µM,–,?,–
COc1cccc([C@H]2CN(C(=O)c3cnc(C)cn3)[C@@H]3C4CCN(CC4)[C@H]23)c1,·,·,·,–,·
COC(=O)[C@]1(C)CC[C@@]2(C)CC[C@@]3(C)C4=CCc5c(cc(O)c(O)c5C)[C@]4(C)CC[C@@]3(C)C2C1 (stereo partly drawn),–,·,–,·,28µM
CC1=C(O)C(=O)C=C2C1=CC=C1[C@@]2(C)CC[C@@]2(C)[C@@H]3C[C@](C)(C(=O)O)CC[C@]3(C)CC[C@]12C,·,·,·,2.43µM!,·
Cc1ccc(-n2c(O)c(/C=N/N3CCOCC3)c(=O)[nH]c2=S)cc1,?,?,–,–,–
CCCCc1ccc2[nH]c(C)c(CCN)c2c1,·,·,·,3.2µM,·
O=C1N(Cc2ccccn2)C[C@H]2CN(Cc3nccs3)CCN12,·,·,·,–,·
O=C([C@H]1CN2CC[C@H]1C[C@@H]2Cn1cc(CO)nn1)N1CCOCC1,·,·,·,–,·
NC(=O)c1ccc(N2CC3CCC(C2)N3CC(F)(F)F)nn1,·,·,·,–[6.33 µM],·
SMILES,Sfp PPTase inh,G9a block,Glioma ERSR ind,12-LOX inh,VDR inhibitor
CC1CCN(CC#CCOc2ccc(Cl)cc2)CC1,–,–[0.501 µM],–,?,–
CC1=C[C@@H]2c3cccc4[nH]cc(c34)C[C@H]2N(C)C1,–,44.7µM,–,–,50.1µM!
COc1cccc(CC(=O)N2CC(N(C)Cc3cccnc3)C2)c1,·,·,·,–,·
Cn1nc(C2CCCC2)cc1[C@H]1CN2CC[C@H]1C[C@@H]2CNS(=O)(=O)c1cccs1,·,·,·,–,·
CC1N(C)c2cc(NC(=O)c3ccco3)c(P(=O)(Nc3ccc([N+](=O)[O-])cc3)N3CCOCC3)cc2C1(C)C (stereo not drawn),–,50µM,–,–,–
COc1cccc(N2C(=O)/C(=C/c3ccc(C)o3)C(=O)NC2=S)c1,25.1µM,4.47µM,–,10µM,?
C=CCN(C)C(=O)[C@H]1CN2CCC1C[C@@H]2Cn1cc(CO)nn1 (stereo partly drawn),·,·,·,–,·
COc1ccc(CN2C(=O)NC(=O)/C(=C\c3ccco3)C2=O)cc1,71µM,28µM,–,40µM,–
COc1ccc(-n2c(/C=C/c3ccc(O)cc3)nc3ccccc3c2=O)cc1,–,–,–,–,–
C[C@@H]1O[C@H](C[N+](C)(C)C)C[C@H]1O,·,16µM!,–,–,–
CC1CCN(CC(=O)c2ccccc2Cl)CC1,–,?,–,–,?
O=C1C2CCCN2C(c2ccccc2)N1c1ccccn1 (stereo not drawn),–,–,–,–,–
Clc1ccc(OCC#CCN2CCOCC2)cc1,?,3.55µM,–,–,–
Nc1nonc1C(=O)N/N=C/c1ccc([N+](=O)[O-])o1,–,50µM,–,–,–
COc1cccc(N2C(=O)NC(=O)C3(Cc4cc(C)ccc4N(C)C3)C2=O)c1 (stereo not drawn),–,2.8µM,–,?,–
